GPR151 ag: activators of human GPR151, primary screen, cell-based, PathHunter beta-arrestin, luminescence; G-protein coupled receptor 151 (Homo sapiens), Q8TDV0; PathHunter beta-arrestin GPR151 cells; activation, % at 11.2 µM; hit rate 1% among 650,000; AID 1508602, 2020; in the data active = activation above about 4.9%;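 also: 0% = median of compound wells and 100% = cells with positive control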
FBW7 activator: FBW7 E3 ligase activators, primary screen, biochemical, AlphaScreen, human; normalized activity (activation), % at 26.1 µM; hit rate 0.13% among 650,000; F-box/WD repeat-containing protein 7 (Homo sapiens), Q969H0; AlphaScreen FBW7–phospho-cyclin E peptide binding, activator screen; in the data active = normalized activity above about 1.9%;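 also: purified mutant Fbw7 with reduced substrate affinity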
Target sequence (Q969H0 whole entry, looked up): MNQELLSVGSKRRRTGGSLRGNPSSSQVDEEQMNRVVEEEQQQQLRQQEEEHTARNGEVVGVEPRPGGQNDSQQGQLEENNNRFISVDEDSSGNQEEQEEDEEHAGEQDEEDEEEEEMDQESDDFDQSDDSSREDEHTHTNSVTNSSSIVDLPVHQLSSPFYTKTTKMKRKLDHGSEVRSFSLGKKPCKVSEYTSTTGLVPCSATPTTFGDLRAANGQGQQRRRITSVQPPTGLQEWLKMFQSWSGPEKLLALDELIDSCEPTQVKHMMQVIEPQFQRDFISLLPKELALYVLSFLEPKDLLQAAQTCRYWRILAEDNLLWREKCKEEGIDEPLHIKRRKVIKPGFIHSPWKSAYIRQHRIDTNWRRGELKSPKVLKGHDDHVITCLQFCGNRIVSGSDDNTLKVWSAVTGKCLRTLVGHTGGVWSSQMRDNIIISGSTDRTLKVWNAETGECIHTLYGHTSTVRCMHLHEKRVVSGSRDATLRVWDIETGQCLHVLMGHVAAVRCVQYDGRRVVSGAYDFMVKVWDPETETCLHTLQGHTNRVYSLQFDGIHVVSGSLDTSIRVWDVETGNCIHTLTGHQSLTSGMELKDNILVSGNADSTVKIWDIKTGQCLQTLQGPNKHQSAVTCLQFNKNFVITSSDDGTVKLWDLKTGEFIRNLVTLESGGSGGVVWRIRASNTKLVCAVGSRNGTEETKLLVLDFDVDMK
TEAD-YAP inh: TEAD-YAP interaction inhibition, primary screen, TEAD-YAP interaction inhibitor project, luminescence, HEK-TIYL cells. TEAD-Gal4/YAP UAS-luciferase luminescence. inhibition, % at 9.12 µM. hit rate 1.4% among 640,000; in the data active = inhibition above about 32%;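 also: 0% = median of test compound wells and 100% = reference inhibitor wells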
MITF inh: MITF inhibitors, primary screen, biochemical, AlphaScreen, human | AlphaScreen MITF homodimerization, bead proximity signal | inhibition, % at 2.6 µM | hit rate 0.91% among 650,000; in the data active = inhibition above about 50%;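 also: 0% = vehicle wells with protein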
Starred values were filed as active, the others as inactive. Sampled rows, rich in hits. Any-hit rate of the full collection: about 3.5%.

SMILES	GPR151 ag	FBW7 activator	TEAD-YAP inh	MITF inh
O=C1CCN(Cc2cn[nH]c2-c2ccc(Cl)cc2)CCN1CCN1CCCCC1	0	0	13	-5
O=C(NC1CCCCC1)C(c1ccncc1)N(C(=O)C(F)(F)F)C1CC1 (stereo unspecified)	1	0	-4	11
CC(=O)Nc1ccc(NC(=O)c2ccccc2)c(C)c1	2	12*	4	1
CCC(=O)Nc1cc(-c2nc3cc(C(C)C)ccc3o2)ccc1Cl	0	0	46*	-3
CCOc1ccccc1CN(CCc1ccc2c(c1)OCO2)Cc1cc(OC)c(OC)cc1OC	-1	0	1	14
COCCNCC(=O)N1c2ccccc2Sc2ccccc21	2	1	10	8
Oc1ccc(C=Nc2ccccc2)c(O)c1O	5	0	0	85*
Cc1ccc(S(=O)(=O)N2c3ccc(C)cc3-c3ccccc3S2(=O)=O)cc1	3	0	50*	-3
CCOc1ccccc1N1CCN(Cc2ccccc2[N+](=O)[O-])CC1	-1	0	-2	17
CS/C(=C\[N+](=O)[O-])Nc1ccc(C(C)(C)C)cc1	-1	0	55*	-14
O=C(N/N=C/c1cccc([N+](=O)[O-])c1O)c1cccc([N+](=O)[O-])c1	0	-1	8	53*
Cc1cccc(C)c1OCC(=O)N/N=C/c1cn(C)c2ccccc12	1	0	51*	0
CCOc1ccc(-c2cn[nH]c2N)cc1	-1	0	48*	15
COc1ccc(-c2nc(C(N)=O)c3[nH]c(=O)n(-c4ccccc4OC)c3n2)cc1OC	1	0	32*	19
COCCN1C(=O)c2ccccc2C(C(=O)NC(C)C)C1c1ccc(F)cc1 (stereo unspecified)	-2	0	-1	-19
Nc1ccc(-c2cn3c4c(sc3n2)CCCC4)cc1	0	0	27	-9
COc1ccc(S(=O)(=O)Nc2ccc(C)c(C)c2)cc1[N+](=O)[O-]	4	0	1	10
c1ccc(-c2cn3c4c(nnc3n2)CCCC4)cc1	-1	0	44*	18
CC(C)(C)c1ncn(-c2ccc(Nc3nccc(-c4cncc(N5CCOCC5)c4)n3)cc2)n1	4	0	74*	-12
CN(C)CCNC(=O)c1ccc(-c2ccccc2)cc1	-2	0	35*	3
Cc1ccc(S(=O)(=O)c2nnn3c2nc(NC2CCCC2)c2sccc23)cc1	-1	0	-12	12
COc1cccc(S(=O)(=O)NCc2ccccn2)c1	-2	0	10	9
CCc1ccccc1NC(=O)CSc1nc2ccsc2c(=O)n1Cc1ccccc1F	1	0	-10	5
CC(=O)Nc1ccc(Nc2nc(Nc3ccc(N4CCOCC4)cc3)nc3c2ncn3-c2ccccc2)cc1	-2	0	-2	8
Cc1nc2sccn2c1CN1CCc2ccc(NC(=O)C3CCCO3)cc2C1 (stereo unspecified)	1	0	37*	12
SMILES	GPR151 ag	FBW7 activator	TEAD-YAP inh	MITF inh
Cc1ncc(CO)c(/C=N/NC(=O)c2ccc(C(C)(C)C)cc2)c1O	0	0	83*	15
O=C(Cn1nnc(-c2ccccc2)n1)N/N=C/c1ccc(O)c(O)c1O	1	-1	8	66*
CC(=O)Nc1ccc(NC2=C(N3CCOCC3)C(=O)c3ccccc3C2=O)cc1	-1	0	-5	11
COc1cccc(C2Nc3ccc(C(=O)c4ccccc4)cc3NC3=C2C(=O)CCC3)c1 (stereo unspecified)	1	0	60*	-2
NNC(=O)c1cncn1-c1ccccc1	0	0	37*	-16
Nc1ccc(Oc2ccc3c(c2)C(=O)N(CCO)C3=O)cc1	-1	0	42*	-1
COc1ccc2cc(CN(Cc3ccccc3)C(=O)c3ccncc3)c(=O)[nH]c2c1	1	0	51*	-7
O=C(NCc1ncc(C(F)(F)F)cc1Cl)c1cn2ccsc2n1	-1	2.0*	2	25
CCOC(=O)c1c(C)[nH]c(C(=O)CSc2nnnn2-c2ccc(Cl)cc2)c1C	-2	0	-4	-2
Cc1ccc(N2C(=O)c3cccc4c(N5CCOCC5)ccc(c34)C2=O)cc1	1	0	6	6
COc1ccc(C2/C(=C(/O)c3ccc(F)cc3)C(=O)C(=O)N2CCCCCC(=O)O)c(OC)c1 (stereo unspecified)	1	0	-10	-10
CNc1ccc(Cl)cc1C(=O)c1cc(OC)c(OC)c(OC)c1	0	0	54*	15
CC[n+]1c(/C=C2\Sc3cc(NC(C)=O)ccc3N2C)ccc2ccccc21	0	0	10	13
CC(=O)Nc1ccc(CN2C(=O)C(C)Oc3ccc(F)cc32)cc1 (stereo unspecified)	0	0	0	-3
Cc1cnc(CNC(=O)c2ccc3cncc(-c4ccccc4)c3n2)cn1	0	0	63*	-4
CCc1cc(C)cc(OCCOc2ccc(/C=C3/C(=N)N4N=C(CC(C)C)SC4=NC3=O)cc2OC)c1	0	0	15	10
CCn1nc(C(=O)NNC(=O)COc2cccc(C)c2)c2ccccc2c1=O	1	0	-4	0
CCN1/C(=C/c2ccc3cc(C)ccc3[n+]2C)Sc2ccc3ccsc3c21	3	-1	76*	23
Cc1sc(NC(=O)CCCC(=O)O)c(C(N)=O)c1-c1ccccc1	0	0	45*	1
C=CCn1c(=O)c2c(nc3n2CC(C)CN3c2cccc(Cl)c2)n(C)c1=O (stereo unspecified)	-1	0	-2	-7
CC1CC(=O)Nc2ccc([N+](=O)[O-])cc2N1C=O (stereo unspecified)	1	0	6	4
NC(=O)c1ccc(N=Cc2cc(Br)ccc2O)cc1	2	0	-3	-5
Cc1ccc(C)n1-c1cc(C(=O)O)ccc1Cl	-1	-1	6	76*
O=C(CN1CCC(Cn2cnc3ccccc32)CC1)Nc1nc2ccc(F)cc2s1	1	0	56*	36
CCOc1ccc(/C=C/c2nc3ccccc3c(=O)o2)cc1	-8	0	83*	-3
Cc1ccc(-c2csc3nnc(SCC(=O)NCCc4ccccc4)n23)cc1	0	0	4	0
CC(=O)c1cccc(-c2nc(Nc3ccccc3)c3ncn(-c4ccsc4)c3n2)c1	1	0	-4	-20
Cc1ccc(-c2cc(C(F)(F)F)n3ncc(C(=O)Nc4ccc(C)c(Cl)c4)c3n2)cc1	-1	0	2	-5

High-throughput results deposited in PubChem by The Scripps Research Institute Molecular Screening Center.
